# Inconclusive results are not listed. A call without a number means that no potency is given here. Values without a mark were called inactive. Calls of active or inactive are those of the source. Calls follow the shape of the full dose curve.
# Assay: p53 small molecule agonists, cell-based qHTS assay with rat liver microsomes: qHTS cell viability counter screen (AID 1963580); also: nearly all actives have a fitted effect of over 45% in size
# Conditions: p53RE-bla HCT-116 + rat microsomes, ATP viability, 16 h; series mostly up to 66 µM
# Source text: National Center for Advancing Translational Sciences [NCATS]
# Division of Preclinical Innovation [DPI]
# U.S. Environmental Protection Agency [EPA]
# National Institutes of Environmental Health Sciences [NIEHS]
# National Toxicology Program [NTP]
# U.S. Food and Drug Administration [FDA]
# p53, a tumor suppressor protein, is activated following cellular insult, including DNA damage and other cellular stresses. The activation of p53 regulates cell fate by inducing DNA repair, cell cycle arrest, apoptosis, or cellular senescence. The activation of p53, therefore, is a good indicator of DNA damage and other cellular stresses. The CellSensor p53RE-bla HCT-116 cell line contains a stably integrated beta-lactamase reporter gene under control of the p53 response elements. The activation of the reporter gene under culture conditions can be detected by fluorescence intensity. This cell line was used to screen the Tox21 10K compound library in the condition of presence of rat liver microsomes and to identify agonists that activate the p53 signaling pathway after in vitro metabolic activation (Ooka et al., Archive of Toxicology 96:1975-1987, 2022). The cytotoxicity of the Tox21 compound library against the p53 RE-bla HCT-116 cell line was tested in parallel by measuring the intra cellular ATP content in the same wells.
# Tox21 Assay Protocol Summary:
# The p53RE-bla cells were dispensed at 4,000cells/3ul/well in 1536-well black-clear bottom plates. After the assay plates were incubated at 37 C, 5% CO2 incubator for 5 hours, 23 nL of compounds dissolved in DMSO, positive controls or DMSO only was transferred to the assay plate. Following compound addition, 3 uL of rat liver microsomes (Molecular Toxicology, Boone, NC) at final concentration of 0.5 mg/mL and 1uL of B-Nicotinamide adenine dinucleotide 2'-phosphate (NADPH) at final concentration of 0.5 mg/mL were transferred to the assay plate. The plates were incubated at 37 C for 16 hours. 1 uL of LiveBLAzer detection mixture was added to each well and the plates were incubated at room temperature in the dark for 2 h. Fluorescence intensity at 460 and 530 nm emission and 405 nm excitation were measured by an Envision plate reader. For cell viability readout that measures cytotoxicity, 4 ul/well of CellTiter-Glo reagent was added into the assay plates using a Flying Reagent Dispenser. After 30 min incubation at room temperature, the luminescence intensity in the plates was measured using a ViewLux plate reader.
Compound,Potency,"activity change, negative = cytotoxicity"
CC1=NN(c2cccc(S(=O)(=O)O)c2)C(=O)C1,inactive,–
CCOCN(C(=O)CS(=O)(=O)O)c1c(C)cccc1CC,inactive,–
Oc1ccc(CCNCCCCCCNCCc2ccccc2)cc1O,inactive,–
C#C[C@]1(O)CC[C@H]2[C@@H]3CCc4cc(OC5CCCC5)ccc4[C@H]3CC[C@@]21C,inactive,–
O=C(c1ccccc1)c1ccc(O)cc1,inactive,–
O=C(NS(=O)(=O)/C=C/c1cccs1)c1ccc(F)cc1Br,inactive,–
O=S1(=O)N=C(O)c2ccccc21,inactive,–
C/C=C/C=N/NC(=O)c1ccncc1,inactive,–
c1ccc2c(c1)CCCC2C1=NCCN1 (stereo not given),inactive,–
O=[N+]([O-])c1ccc(Nc2ccc(Nc3ccccc3)c(S(=O)(=O)O)c2)c([N+](=O)[O-])c1,inactive,–
O=[N+]([O-])c1ccc(O)cc1,inactive,–
COCC(=O)O[C@]1(CCN(C)CCCc2nc3ccccc3[nH]2)CCc2cc(F)ccc2[C@@H]1C(C)C,inactive,–
CC(=O)OCCC(C)CC(C)(C)C (stereo not given),inactive,–
CCCC1CCOC(C)S1 (stereo not given),inactive,–
CN(C)c1ccc(C=O)cc1,inactive,–
CN1C(CSCC(F)(F)F)Nc2cc(Cl)c(S(N)(=O)=O)cc2S1(=O)=O (stereo not given),inactive,–
O=c1cc(-c2ccccc2)oc2cc(O)cc(O)c12,inactive,–
CC(C)=CCOc1ccc(/C=C/C(=O)c2ccc(OCC=C(C)C)cc2OCC(=O)O)cc1,inactive,–
Cc1c2ccccc2c(C)c2c1ccc1ccccc12,inactive,–
Cc1c(NC(=O)c2cccnc2)c(=O)n(-c2ccccc2)n1C,inactive,–

Compound,Potency,"activity change, negative = cytotoxicity"
N#CCCCC(C#N)CCC#N (stereo not given),inactive,–
CC(C)(C)c1ccc(C(=O)O)cc1,inactive,–
Cc1cc(=O)c2c(O)c3c(O)cc(=O)c4c3c3c(cc(O)c1c23)C(C)(C)C=4O,–,-8.38% [at 13.5 µM]
CCOc1ccc2nc(S(N)(=O)=O)sc2c1,inactive,–
Nc1ccc([N+](=O)[O-])c(N)c1,inactive,–
CCCCCCCCCCCCOC(C)=O,inactive,–
CCc1cccc(N(C)C(N)=Nc2cccc3ccccc23)c1,inactive,–
N#CSCSc1nc2ccccc2s1,inactive,–
CCN(CCC#N)c1ccccc1,inactive,–
CCCCOC(=O)CCC(C)=O,inactive,–
CCCCCCCC/C=C\CCCCCCCC(=O)N(CCO)CCO,inactive,–
CC(=O)OCC1=C(C(=O)O)N2C(=O)[C@@H](NC(=O)CSc3ccncc3)[C@H]2SC1,inactive,–
CC1=C(C(=O)O)N2C(=O)[C@@H](NC(=O)[C@H](N)C3=CCC=CC3)[C@H]2SC1,inactive,–
CCOC(=O)/C=C/c1ccccc1,inactive,–
CCC(C)(C)c1cc(O)c(C(C)(C)CC)cc1O,inactive,–
CCCCCCCCCCO[C@@H]1O[C@H](CO)[C@@H](O)[C@H](O)[C@H]1O,inactive,–
NC(=O)c1cc[n+](CC2=C(C(=O)[O-])N3C(=O)[C@@H](NC(=O)Cc4cccs4)[C@H]3SC2)cc1,inactive,–
CCCCCC[C@@H](O)C/C=C\CCCCCCCC(=O)OC,inactive,–
CC(=O)c1ccc[nH]1,inactive,–
CCCCCCCCCCCCCCCBr,inactive,–
